Source: PubChem (National Center for Advancing Translational Sciences (NCATS))
The entries come from a sample that favours hits as a whole.
HTT prom inh = inhibits huntingtin promoter activity; Potency, µM (top dose mostly 57.5 µM), without a hit: at the highest dose activity change, negative = inhibition, usual class: inhibitors; HEK293 HTT promoter firefly luciferase reporter, 24 h; actives 0.93% (n = 48,000); AID 1508623; also: potency is read from the fitted curve at half-maximal effect; nearly all actives have a fitted effect of over 50% in size
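Quantitative HTS used concentration series of up to 57.5 uM final on HEK293 luciferase reporter cells, 24 h at 37 degrees C. Readout was Dual-Glo firefly luminescence.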
NTMT1 inh = NTMT1 methyltransferase inhibition; Q9BV86; NTMT1 MTase-Glo SAH luminescence, purified enzyme; Potency, µM (titrated, usually from 114 µM), inactives show at the top dose activity change, negative = inhibition, usual class: inhibitors; actives 2.5% (n = 59,000); AID 1645870;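 also: potency is read from the fitted curve at half-maximal effect; plate controls were DMSO vehicle for no effect and no enzyme for full effect; nearly all actives have a fitted effect of over 65% in size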
HTT-AS promoter = HTT-AS promoter activation; Potency, µM (titrated, usually from 57.5 µM), without a hit: at the top dose activity change, positive = activation, actives largely listed as activators; actives 0.24% (n = 48,000); HEK293 HTT-AS promoter firefly luciferase reporter, 24 h; response scale: percent change from vehicle, -100% = no light; AID 1508624; also: potency is read from the fitted curve at half-maximal effect; nearly all actives have a fitted effect of over 55% in size
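Quantitative HTS used concentration series of up to 57.5 uM final on HEK293 luciferase reporter cells, 24 h at 37 degrees C. Readout was Dual-Glo firefly luminescence.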
DYRK1A inh = human DYRK1A kinase inhibition by ATP depletion readout; actives 80% (n = 100); shares compounds with NTMT1 inh; recombinant DYRK1A, Kinase-Glo ATP depletion luminescence; AID 2705; Potency, µM (series often up to 76.9 µM), for the others: top-dose activity change, negative = inhibition, most hits filed as inhibitors
CLK4 inh = CLK4 kinase inhibition, SAR round 2 | AID 493204 | Potency, µM (top dose mostly 76.9 µM), without a hit: top-dose activity, negative = inhibition, most hits filed as inhibitors | actives 90% (n = 90) | shares compounds with NTMT1 inh | recombinant Clk4, Kinase-Glo ATP luminescence, 4.5 h
Sfp qHTS opt = inhibits purified B. subtilis Sfp PPTase; actives 78% (n = 230); shares compounds with NTMT1 inh; purified Sfp PPTase enzyme activity, qHTS; Potency, µM (top dose mostly 114 µM), without a hit: at the top dose activity change, negative = inhibition, hits mostly inhibitors
HM489 growth = Sfp PPTase inhibitors: growth inhibition of B. subtilis HM489; actives 50% (n = 220); Potency, µM (series often up to 114 µM), inactives show at the top dose activity change, negative = inhibition, usual class: inhibitors; AID 540353; B. subtilis HM489 (acpS-) growth, BacTiter-Glo, 5 h; shares compounds with NTMT1 inh
Sfp gel opt = Sfp PPTase inhibition, gel-based detection; shares compounds with NTMT1 inh; actives 54% (n = 220); Potency, µM (series often up to 250 µM), inactives show at the top dose activity change, negative = inhibition, actives largely listed as inhibitors; AID 540355; purified Sfp PPTase, gel-based product detection
Sfp inh SAR2 = inhibitors of Bacillus subtilis Sfp PPTase, SAR round 2. shares compounds with NTMT1 inh. purified Sfp enzyme, PPTase activity, qHTS. Potency, µM (titrated, usually from 57.1 µM), for the others: at the top dose activity change, negative = inhibition, hits mostly inhibitors. actives 87% (n = 230)
HSD17B4 counter = HSD17B4 (human) inhibition, HPGD counter-screen. shares compounds with NTMT1 inh. purified HSD17B4, estradiol/NAD+, NADH fluorescence. Potency, µM (series often up to 57.1 µM), for inactives: at the highest dose activity change, negative = inhibition, actives largely listed as inhibitors. actives 10% (n = 230). AID 743187
ALDH1A1 inh = counter-screen for HPGD inhibitors: human ALDH1A1 inhibition; shares compounds with NTMT1 inh; recombinant ALDH1A1, NADH fluorescence, propionaldehyde/NAD+; Potency, µM (doses to about 57.1 µM), inactives show at the top dose activity change, negative = inhibition, usual class: inhibitors; actives 93% (n = 230); AID 743195
Target sequence (P00352 whole entry, looked up): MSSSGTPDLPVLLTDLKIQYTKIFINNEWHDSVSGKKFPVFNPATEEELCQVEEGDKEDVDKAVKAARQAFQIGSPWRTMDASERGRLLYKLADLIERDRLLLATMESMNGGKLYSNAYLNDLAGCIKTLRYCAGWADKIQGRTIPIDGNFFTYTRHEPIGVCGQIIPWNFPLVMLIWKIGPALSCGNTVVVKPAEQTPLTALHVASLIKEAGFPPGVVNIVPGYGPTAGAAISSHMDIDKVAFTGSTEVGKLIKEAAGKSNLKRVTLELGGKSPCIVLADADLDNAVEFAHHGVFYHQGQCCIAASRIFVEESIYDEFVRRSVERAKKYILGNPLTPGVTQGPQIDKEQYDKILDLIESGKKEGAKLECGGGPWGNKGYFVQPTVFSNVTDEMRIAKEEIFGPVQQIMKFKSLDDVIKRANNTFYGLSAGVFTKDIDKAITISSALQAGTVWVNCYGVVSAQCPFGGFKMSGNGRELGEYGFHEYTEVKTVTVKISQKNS
NNMT inh = blocks human NNMT methyltransferase; shares compounds with NTMT1 inh; NNMT MTase-Glo luminescence, SAH detection; Potency, µM (top dose mostly 57.1 µM), without a hit: at the top dose activity, negative = inhibition, usual class: inhibitors; actives 10% (n = 120)
* marks the source's active call; other numbers are inactive results; ? = inconclusive; · = no result shown; [ ] = remark or other dose. Calls follow the shape of the dose curve; as a rule, active = well fitted curve in the direction sought with a large enough effect; inconclusive = small, poorly fitted or top-dose-only effect, or another doubt; inactive = no such curve, though single readings can be large; an effect the other way counts as inactive or inconclusive.

SMILES	HTT prom inh	NTMT1 inh	HTT-AS promoter	others
Cc1csc(CNc2ncnc3ccc(-c4ccc5c(c4)OCO5)cc23)n1	·	-27%	·
C/C(=N\N=C(N)N)c1cc(NC(=O)CCCCCCCCC(=O)Nc2cc(/C(C)=N/N=C(N)N)cc(/C(C)=N/N=C(N)N)c2)cc(/C(C)=N/N=C(N)N)c1	·	5.6µM*	·	NNMT inh=?
O=C(Nc1ccc(-c2ccccc2)cc1)[C@H](Cc1ccc(O[S+](=O)([O-])c2cccc3cnccc23)cc1)N[S+](=O)([O-])c1cccc2cnccc12	·	11%[57.5 µM]	·
CC[C@@H](C)[C@H](N)C(=O)N1Cc2ccccc2C1	·	-3%[57.5 µM]	·
CC(C)c1ccc(CNc2n[nH]c(-c3ccco3)n2)cc1	30%	-14%	?
Cc1ccc(OCCn2c(CCNC(=O)N3CCCCC3)nc3ccccc32)cc1	·	8%	·
Cc1csc(CNc2ncnc3ccc(-c4ccc(C(C)O)o4)cc23)n1 (stereo not given)	·	?	·	CLK4 inh=1µM*
Cc1cc(C)c2c(N)c(C(=O)NCc3ccc(Cl)cc3)sc2n1	·	-10%[57.5 µM]	·	NNMT inh=-8%
c1coc(-c2ccc3ncnc(NCc4cccs4)c3c2)c1	·	-14%	·	DYRK1A inh=6.5µM*
COc1cccc(CNc2ccc(C(=O)Nc3nccs3)cc2)c1O	·	-1%	·
Cc1cc(C)nc(NC(=S)N2CCN(c3cc(C#N)cc(C#N)c3)CC2)c1	·	?	·	Sfp qHTS opt=2.4µM*;HM489 growth=93%;Sfp gel opt=-73%;Sfp inh SAR2=0.65µM*;HSD17B4 counter=-13%;ALDH1A1 inh=17µM*
Cc1csc(CNc2ncnc3ccc(-c4ccc5c(c4)OCCO5)cc23)c1	·	1%[57.5 µM]	·
COc1cc(C(CO)CO[C@@H]2O[C@H](CO)[C@@H](O)[C@H](O)[C@H]2O)ccc1O (stereo not given in full)	·	11%[29.8 µM]	·
CC(=O)c1c(OCCN2CCCCC2)c(OCCC(C)c2ccc(F)cc2)c2oc(C)nc2c1C (stereo not given)	·	?	·	NNMT inh=?
CCn1cnc(CCN(C)c2ncnc3ccc(-c4ccc5c(c4)OCO5)cc23)c1	·	·	·	DYRK1A inh=8.2µM*
COc1cc(S(C)(=O)=O)ccc1Nc1nc2ccc(-c3ccc(NC(=O)[C@H](C)c4ccc(F)cc4)cc3)cn2n1	·	44%[57.5 µM]	·
O=c1c2ccccc2nc2sc(Nc3ccc4c(c3)CCC4)nn12	·	-11%	·
O=C(c1ccc2c(c1)ncn2-c1cccc(C(F)(F)F)c1)N1CCCCC1	·	0%[57.5 µM]	·	HSD17B4 counter=-12%;ALDH1A1 inh=?
Cc1cnc(-c2ccccc2CO)nc1NCC1CCN(c2cccnc2)CC1	·	8%	·
COc1cc(NC(=O)CCCSc2nc(-c3ccco3)cc(C(F)(F)F)n2)cc(OC)c1OC	?	-4%	-31%
O=C(Nc1cccc(Cl)c1)c1cc(-c2ccccc2)on1	2%	-4%	?
CC(C)(C)C1CCc2nc(NC(=O)c3ccc([N+](=O)[O-])cc3)sc2C1 (stereo not given)	?	13%	-33%
COc1ccc(C2=CC(c3ccccc3F)n3ncc(C(=O)Nc4ccc(C)cc4)c3N2)cc1 (stereo not given)	0%	?	15%
Cc1ccc(-c2ccc(=O)n(CC(=O)N(C)[C@H](C)c3ccccc3)n2)cc1	·	-2%	·
Cc1nc(C(C)N(C)c2ncnc3ccc(-c4ccc5c(c4)OCO5)cc23)cs1 (stereo not given)	·	-9%[57.5 µM]	·	CLK4 inh=29µM*
SMILES	HTT prom inh	NTMT1 inh	HTT-AS promoter	others
CN(C(=O)Nc1cn(C)c(=O)c2ccccc12)c1ccccc1	-16%	-3%	-23%
COc1cccc(N2CCN(C(=O)c3ccc4nc(N5CCC(C)CC5)sc4c3)CC2)c1	?	-1%	-64%
Cc1cc(C)nc(NC(=S)N2CCN(c3cc(Cl)c(Cl)c(Cl)c3)CC2)c1	·	?	·	Sfp qHTS opt=1.5µM*;HM489 growth=8%;Sfp gel opt=10µM*;Sfp inh SAR2=0.36µM*;HSD17B4 counter=-8%;ALDH1A1 inh=6.1µM*
COc1c(C)c(C(=O)c2ccc(N)c(C(=O)O)c2)n2ccccc12	·	-12%[57.5 µM]	·	NNMT inh=-12%
COc1cc(CCc2ccc(OCC=C(C)C)cc2)cc(OC)c1OC	·	-16%[29.8 µM]	·	NNMT inh=-17%[38.3 µM]
CC(C)NCC(O)c1ccc(O)c(O)c1 (stereo not given)	-6%	?	5%
c1ccc(-c2nc(NCc3ccc(-c4cccnc4)cc3)c3ccccc3n2)cc1	·	2%[57.5 µM]	·
CC(C)(C)NC(=O)N1CCC(C(=O)Nc2ccc([S+](=O)([O-])Nc3nccs3)cc2)CC1	·	7%	·
Cc1nc(CCN(C)c2ncnc3ccc(-c4ccc5c(c4)OCO5)cc23)cs1	·	?	·	CLK4 inh=0.082µM*
O=C1C(c2c(O)[nH]c3ccccc23)=Nc2ccccc21	-29%	-13%	-11%
CONC(=O)c1ccccc1Nc1cc(Nc2cc(C)nn2C(C)C)ncc1Cl	·	-8%	·
C=CC(=O)N1CCN(C(=O)CNc2cc(I)c(Cl)cc2O)CC1	·	0%[57.5 µM]	·
CCN(CC)C(=O)c1ccc2c(c1)ncn2-c1cccc(C)c1	·	0%	·
